According to PubChem BioAssay AID1159580 (chemical genetic matrix, 2015):
Where “and” joins values, the source holds several entries; their conditions need not be identical. Identical values can stand only once. About 2,000 (36%) of roughly 5,500 compounds were called active. Roughly 18% stayed inconclusive and do not appear here. Cut-off read from the data, not from the text of the source: active = normalized growth mostly below about 0.91 (no sharp cut-off); inconclusive = no clear call, values can overlap the other calls; inactive = mostly above about 0.92. Some of the results follow.

Test: chemical genetic growth profiling, strain panel (AID 1159580);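 note: tested at 20 µM; growth read once vehicle control cultures reached saturation at 30 °C; 1 = growth at the plate median or of vehicle wells; lower values mean less growth of the strain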
Conditions: S. cerevisiae deletion strains, growth OD

Measured: normalized growth

CC(=O)O[C@H]1CC[C@@]2(C)C(C[C@@H](OC(C)=O)[C@]3(C)C2CC[C@@]2(C)[C@H](c4ccoc4)OC(=O)[C@H]4O[C@]423)C1(C)C (some centres not stated)
inactive: locus YAL013W, strain DEP1, active compounds read low 0.993 | locus YAL021C, strain ccr4, active compounds read low 1.01 | locus YAL026C, strain drs2, active compounds read low 1 | locus YAL030W, strain snc1, active compounds read low 0.99 | locus YBL061C, strain skt5, active compounds read low 0.996 | locus YBR009C, strain hhf1, active compounds read low 0.987 | locus YBR021W, strain FUR4, active compounds read low 0.999 | locus YBR023C, strain chs3, active compounds read low 0.997 | locus YBR171W, strain sec66, active compounds read low 1 | locus YBR229C, strain ROT2, active compounds read low 1 | locus YBR231C, strain swc5, active compounds read low 1.01 | locus YBR279W, strain paf1, active compounds read low 1 | locus YCL011C, strain gbp2, active compounds read low 0.993 | locus YCL016C, strain dcc1, active compounds read low 1 | locus YCL029C, strain bik1, active compounds read low 1.01 | locus YCL061C, strain MRC1, active compounds read low 1 | locus YCL069W, strain vba3, active compounds read low 0.998 | locus YCR088W, strain abp1, active compounds read low 0.995 | locus YDL005C, strain med2, active compounds read low 0.996 | locus YDL035C, strain GPR1, active compounds read low 0.998 | locus YDL040C, strain nat1, active compounds read low 0.988 | locus YDL074C, strain BRE1, active compounds read low 1.04 | locus YDL101C, strain DUN1, active compounds read low 1.03 | locus YDL185W, strain tfp1, active compounds read low 1.01 | locus YDL192W, strain arf1, active compounds read low 0.992 | locus YDR001C, strain nth1, active compounds read low 0.99 | locus YDR069C, strain doa4, active compounds read low 0.991 | locus YDR101C, strain arx1, active compounds read low 1.01 | locus YDR137W, strain rgp1, active compounds read low 1.08 | locus YDR159W, strain sac3, active compounds read low 0.983 | locus YDR162C, strain NBP2, active compounds read low 1.02 | locus YDR195W, strain ref2 0.93 | locus YDR297W, strain sur2, active compounds read low 0.999 | locus YDR318W, strain mcm21, active compounds read low 1.01 | locus YDR334W, strain swr1, active compounds read low 0.985 | locus YDR335W, strain msn5, active compounds read low 0.999 | locus YDR388W, active compounds read low 1.01 | locus YDR392W, strain spt3, active compounds read low 0.914 | locus YDR502C, strain sam2, active compounds read low 1.03 | locus YEL003W, strain gim4, active compounds read low 0.991 | locus YEL037C, strain rad23, active compounds read low 0.988 | locus YEL061C, strain CIN8 (second series), active compounds read low 0.987 | locus YEL061C, strain CIN8, active compounds read low 1.01 | locus YER015W, strain faa2, active compounds read low 0.998 | locus YER016W, strain bim1, active compounds read low 0.999 | locus YER110C, active compounds read low 1.02 | locus YER111C, strain swi4, active compounds read low 0.983 | locus YER155C, strain BEM2 (second series), active compounds read low 0.988 | locus YER155C, strain BEM2, active compounds read low 1 | locus YER167W, strain BCK2, active compounds read low 0.993 | locus YFR010W, strain ubp6, active compounds read low 0.992 | locus YGL078C, strain dbp3, active compounds read low 1.02 | locus YGL086W, strain mad1, active compounds read low 1.01 | locus YGL167C, strain pmr1, active compounds read low 0.994 | locus YGL173C, strain kem1, active compounds read low 1 | locus YGL227W, strain vid30, active compounds read low 1 | locus YGL240W, strain doc1, active compounds read low 0.978 | locus YGL248W, strain PDE1, active compounds read low 1.02 | locus YGL253W, strain hxk2, active compounds read low 1 | locus YGR078C, strain PAC10, active compounds read low 1.02 | locus YGR135W, strain pre9, active compounds read low 1.06 | locus YGR229C, strain SMI1, active compounds read low 0.959 | locus YGR252W, strain gcn5, active compounds read low 1.1 | locus YHR013C, strain ard1, active compounds read low 0.981 | locus YHR027C, strain rpn1, active compounds read low 0.998 | locus YHR030C, strain SLT2, active compounds read low 1.05 | locus YHR079C, strain IRE1 (second series), active compounds read low 1.02 | locus YHR079C, strain IRE1, active compounds read low 1.04 | locus YHR094C, strain hxt1, active compounds read low 1.01 | locus YHR129C, strain ARP1, active compounds read low 1.01 | locus YHR142W, strain chs7, active compounds read low 1.03 | locus YHR200W, strain rpn10, active compounds read low 1.04 | locus YIL066C, strain RNR3, active compounds read low 0.999 | locus YIL073C, strain SPO22, active compounds read low 1.04 | locus YIL125W, strain kgd1, active compounds read low 1.01 | locus YIR030C, strain dcg1, active compounds read low 1 | locus YJL092W, strain hpr5, active compounds read low 0.998 | locus YJL095W, strain BCK1 (second series), active compounds read low 1 | locus YJL095W, strain BCK1, active compounds read low 1.07 and 1.04 | locus YJL115W, strain asf1, active compounds read low 0.997 | locus YJL129C, strain trk1, active compounds read low 0.987 | locus YJL134W, strain LCB3, active compounds read low 1.01 | locus YJL154C, strain vps35, active compounds read low 1 | locus YJL164C, strain tpk1, active compounds read low 0.995 | locus YJL166W, strain qcr8, active compounds read low 1 | locus YJL168C, strain set2, active compounds read low 1.01 | locus YJL187C, strain SWE1 (second series), active compounds read low 1.04
